Experimental data: the supplement of paper PMC9023506
Structures can show the parent of a compound that is named as a salt.

System: Danio rerio larvae (5 dpf)
Assay: habituation to 1-s acoustic pulses, difference vs DMSO (percentage points (treated minus DMSO)); higher = more of the behaviour than the DMSO vehicle control
Conditions: 10 µM; exposure time: 3 h pre-incubation + 3 h imaging
Description: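 5-dpf wild-type zebrafish larvae were imaged in 96-well plates. They were treated with 190 Tocris FDA-approved drugs at 10 µM (1 µl/ml DMSO) for 3 h before and 3 h during imaging at 28.5 °C, 48 larvae per drug. Automated image analysis gave % time moving and optomotor responses. Values are drug group mean minus DMSO vehicle mean (n=844), in percentage points, for 10 behaviours.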

Going from `CC(C)c1nc(CN(C)C(=O)N[C@H](C(=O)N[C@@H](Cc2ccccc2)C[C@H](O)[C@H](Cc2ccccc2)NC(=O)OCc2cncs2)C(C)C)cs1` [Ritonavir] to `CC(C)(C)NC(=O)[C@@H]1C[C@@H]2CCCC[C@@H]2CN1C[C@@H](O)[C@H](Cc1ccccc1)NC(=O)[C@H](CC(N)=O)NC(=O)c1ccc2ccccc2n1` [Saquinavir mesylate], the “habituation to 1-s acoustic pulses” value rises from -0.262 to -0.0249.

First: CCCc1nn(C)c2c(=O)[nH]c(-c3cc(S(=O)(=O)N4CCN(C)CC4)ccc3OCC)nc12 [Sildenafil citrate]
Second: COc1cc2nc(N3CCN(C(=O)C4COc5ccccc5O4)CC3)nc(N)c2cc1OC (stereo not given) [Doxazosin mesylate]
The “habituation to 1-s acoustic pulses” value of the first is lower: -2.79 for the first, -2.28 for the second.

Going from `OCCN1C[C@H](O)[C@@H](O)[C@H](O)[C@H]1CO` [Miglitol] to `Nc1ncn([C@@H]2O[C@H](CO)[C@@H](O)[C@H]2O)c(=O)n1` [5-Azacytidine], the “habituation to 1-s acoustic pulses” value falls from 0.997 to 0.737.

Compared with `CC(C)(C#N)c1cc(Cn2cncn2)cc(C(C)(C)C#N)c1` [Anastrozole], `C[C@@H](O[C@H]1OCCN(Cc2n[nH]c(=O)[nH]2)[C@H]1c1ccc(F)cc1)c1cc(C(F)(F)F)cc(C(F)(F)F)c1` [Aprepitant] is lower in “habituation to 1-s acoustic pulses” value: 6.34 for the first, 0.23 for the second.

Going from `CC(=O)Oc1ccccc1C(=O)O` [Aspirin] to `O=C(O)CCCc1ccccc1` [Sodium 4-Phenylbutyrate], the “habituation to 1-s acoustic pulses” value rises from -5.13 to -4.19.

Compared with `C[C@]12CC[C@@H]3c4ccc(O)cc4C[C@@H](CCCCCCCCC[S+]([O-])CCCC(F)(F)C(F)(F)F)[C@H]3[C@@H]1CC[C@@H]2O` (stereo not given in full), `C[C@H]1C[C@@H]2[C@H]([C@@H](O)C[C@@]3(C)[C@H]2CC[C@]3(O)C(=O)CO)[C@@]2(C)C=CC(=O)C=C12` [Methylprednisolone] is higher in “habituation to 1-s acoustic pulses” value: -2.82 for the first, -1.22 for the second.

First: O=C(O[C@@H]1C[C@@H]2C[C@H]3C[C@H](C1)N2CC3=O)c1c[nH]c2ccccc12 [Dolasetron mesylate]
Second: CNS(=O)(=O)Cc1ccc2[nH]cc(CCN(C)C)c2c1 [Sumatriptan succinate]
The “habituation to 1-s acoustic pulses” value of the first is higher: 2.06 for the first, -0.62 for the second.

Going from `COc1ccc(Cl)cc1C(=O)NCCc1ccc(S(=O)(=O)NC(=O)NC2CCCCC2)cc1` [Glibenclamide] to `COc1cc(N)c(Cl)cc1C(=O)NC1CCN(CCCOc2ccc(F)cc2)CC1OC` (stereo not given) [Cisapride], the “habituation to 1-s acoustic pulses” value rises from -1.87 to 6.52.

Going from `C=C1[C@H](CO)[C@@H](O)C[C@@H]1n1cnc2c(=O)[nH]c(N)nc21` [Entecavir] to `Nc1ncn([C@H]2C[C@H](O)[C@@H](CO)O2)c(=O)n1` [Decitabine], the “habituation to 1-s acoustic pulses” value rises from 3.17 to 5.67.

First: Cc1ccccc1C(=O)Nc1ccc(C(=O)N2CCCC(O)c3cc(Cl)ccc32)c(C)c1 (stereo not given) [Tolvaptan]
Second: COc1cc2nccc(Oc3ccc(NC(=O)C4(C(=O)Nc5ccc(F)cc5)CC4)cc3)c2cc1OC
The “habituation to 1-s acoustic pulses” value of the first is higher: 1.17 for the first, -4.53 for the second.

First: COc1cc([C@@H]2c3cc4c(cc3[C@@H](O[C@@H]3O[C@@H]5CO[C@@H](C)O[C@H]5[C@H](O)[C@H]3O)[C@H]3COC(=O)[C@H]23)OCO4)cc(OC)c1O [Etoposide]
Second: COc1cccc2c1C(=O)c1c(O)c3c(c(O)c1C2=O)C[C@@](O)(C(=O)CO)C[C@@H]3O[C@H]1C[C@H](N)[C@H](O)[C@H](C)O1 [Doxorubicin hydrochloride]
The “habituation to 1-s acoustic pulses” value of the first is lower: 0.485 for the first, 3.26 for the second.

Going from `CC[C@H](C)C(=O)O[C@H]1C[C@@H](C)C=C2C=C[C@H](C)[C@H](CC[C@@H]3C[C@@H](O)CC(=O)O3)[C@H]21` [Lovastatin] to `CCC(C)(C)C(=O)O[C@H]1C[C@@H](C)C=C2C=C[C@H](C)[C@H](CC[C@@H]3C[C@@H](O)CC(=O)O3)[C@H]21` [Simvastatin], the “habituation to 1-s acoustic pulses” value falls from -1.04 to -1.13.

Compared with `CC(=O)Nc1ccc(O)cc1` [Acetaminophen], `C/C(O)=C(\C#N)C(=O)Nc1ccc(C(F)(F)F)cc1` [Teriflunomide] is higher in “habituation to 1-s acoustic pulses” value: -1.9 for the first, -1.26 for the second.

First: O=C1CCc2ccc(OCCCCN3CCN(c4cccc(Cl)c4Cl)CC3)cc2N1 [Aripiprazole]
Second: CN(CCOc1ccc(NS(C)(=O)=O)cc1)CCc1ccc(NS(C)(=O)=O)cc1 [Dofetilide]
The “habituation to 1-s acoustic pulses” value of the first is lower: -5.72 for the first, 5.42 for the second.

Compared with `CC(C)CN(C[C@@H](O)[C@H](Cc1ccccc1)NC(=O)O[C@H]1CO[C@H]2OCC[C@H]21)S(=O)(=O)c1ccc(N)cc1` [Darunavir], `CCN(Cc1ccncc1)C(=O)C(CO)c1ccccc1` (stereo not given) [Tropicamide] is lower in “habituation to 1-s acoustic pulses” value: -1.13 for the first, -1.73 for the second.

Compared with `Cc1cccc(C)c1OCC(C)N` (stereo not given) [Mexiletine hydrochloride], `CCOc1ccccc1OCCN[C@H](C)Cc1ccc(OC)c(S(N)(=O)=O)c1` [Tamsulosin hydrochloride] is lower in “habituation to 1-s acoustic pulses” value: 5.97 for the first, -0.195 for the second.

First: Nc1nc(NC2CC2)c2ncn([C@H]3C=C[C@@H](CO)C3)c2n1 [Abacavir hemisulfate]
Second: Nc1nc(Cl)nc2c1ncn2[C@@H]1O[C@H](CO)[C@@H](O)[C@@H]1F [Clofarabine]
The “habituation to 1-s acoustic pulses” value of the first is higher: 3.08 for the first, -0.305 for the second.

Compared with `CCOC(=O)C1=C(COCCN)NC(C)=C(C(=O)OC)C1c1ccccc1Cl` (stereo not given) [Amlodipine besylate], `CC1=Nc2ccc(Cl)cc2S(=O)(=O)N1` [Diazoxide] is higher in “habituation to 1-s acoustic pulses” value: -2.17 for the first, 9.12 for the second.

Compared with `Nc1ccn([C@@H]2O[C@H](CO)[C@@H](O)C2(F)F)c(=O)n1` [Gemcitabine hydrochloride], `Cc1cc(C2CCCCC2)n(O)c(=O)c1` [Ciclopirox] is higher in “habituation to 1-s acoustic pulses” value: -2.82 for the first, 0.443 for the second.

Going from `Cc1ccc(N(CC2=NCCN2)c2cccc(O)c2)cc1` [Phentolamine Mesylate] to `NS(=O)(=O)c1cc2c(cc1Cl)NC(C1CC3C=CC1C3)NS2(=O)=O` (stereo not given) [Cyclothiazide], the “habituation to 1-s acoustic pulses” value falls from 5.8 to 2.19.
